Bioassay records: PubChem BioAssay, several laboratories
TRPM1 prom inh – inhibitors of MITF-dependent TRPM1 promoter reporter, primary screen, cell-based, SK-MEL-5, single point, luciferase; SK-MEL-5 TRPM1 promoter luciferase, 24 h; 330,000 compounds, 0.83% hits; inhibition, % at 12.5 µM;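 active = mean inhibition across replicates of 60% or more, whatever share of single replicates reaches that level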
HIF-2a block – HIF-2a reporter inhibitors, primary screen, luminescence, 786-0 RCC cells; 360,000 compounds, 0.72% hits; AID 624352, 2012; 786-0 RCC cells HIF-2a reporter, luciferase luminescence, overnight; inhibition, % at 18.8 µM;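 active = inhibition of the luminescence signal of 40% or more relative to plate controls, in a single-dose primary screen at 18.75 µM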
Shn3 inh set2 – reduction of Shn3 3'UTR firefly luciferase signal, primary screen, Schnurri-3 inhibitor project, cell-based, Clone20 osteoblasts, set 2; Clone20 osteoblast Shn3 3'UTR firefly luciferase, 24 h; inhibition, % at 12.5 µM; 360,000 compounds, 0.52% hits;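 active = mean inhibition of at least 75% with every replicate also reaching 75%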;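 note: 0% = median of neutral control wells and 100% = pilot-screen positive control compound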
CF NFkB inh – inhibitors of PAF-induced NF-kB signaling, primary screen, cell-based, GFP fluorescence, uHTS; KKLEB NF-kB-GFP reporter, GFP fluorescence overnight; inhibition, % at 5 µM; 360,000 compounds, 0.86% hits; AID 588850, 2011;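 active = at least 50% inhibition at 5 µM, scaled per plate between neutral and stimulator controls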;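 note: PAF is a Pseudomonas aeruginosa culture filtrate used as stimulus; plate controls were PAF-stimulated DMSO wells for no effect and unstimulated DMSO wells for full effect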
Peg3 prom inh – Peg3 promoter-driven luciferase inhibitors, primary screen, cell-based, HeLa, luciferase luminescence; HeLa PEG-Prom luciferase reporter, overnight; inhibition, % at 20 µM; 360,000 compounds, 1.7% hits;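 active = inhibition of at least 50% at 20 µM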
KKLEB cytotox – cytotoxicity in KKLEB CF airway cells, primary screen, cytotoxicity control for CF NF-kB inhibitor project, cell-based, uHTS, fluorescence assay plates; KKLEB CF airway cells viability, ATPlite luminescence, overnight; hits give low values; cells stimulated with P. aeruginosa culture filtrate; activity change (cytotoxicity), % at 5 µM; 360,000 compounds, 0.36% hits; AID 602141, 2011;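 active = corrected activity change at or below -50% at 5 µM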
* = called active by the depositor; . = no result shown. Rows were chosen to be rich in hits. Some 2.7% of all compounds tested hit in one or more screens of this group.

SMILES	TRPM1 prom inh	HIF-2a block	Shn3 inh set2	CF NFkB inh	Peg3 prom inh	KKLEB cytotox
Cc1cc(O)c(C(=O)/C=C/c2cccc([N+](=O)[O-])c2)c(=O)o1	13	-2	.	15	-1	-16
CCCCn1c(/C=N/Nc2nc3ccccc3[nH]2)nc2ccccc21	9	-135	64	2	-29	-6
CN1c2ccccc2C(C)(C)[C@]12C=Cc1cc(O)ccc1O2	-4	24	87*	5	23	10
CN1OC[C@@H]2CN(S(=O)(=O)c3cccc(C(F)(F)F)c3)[C@H](c3ccc(-c4cccnc4)cc3)C[C@@H]21	.	17	3	2	14	9
CCN(CC)S(=O)(=O)c1cccc(NC(=O)CNc2cccc(S(=O)(=O)N3CCCC3)c2)c1	44	25	87*	18	13	-3
CC1CCC(C(C)C)C(OC(=O)CSc2nccc(=O)[nH]2)C1 (stereo unspecified)	-7	5	-19	10	2	5
C[C@H]1CN([C@@H](C)CO)S(=O)(=O)c2ccc(/C=C/c3ccccc3)cc2O[C@H]1CN(C)C(=O)NC1CCCCC1	.	-2	-12	-19	25	8
O=C1C=CC(=O)N1c1ccc(OC(F)F)cc1	35	50*	91*	10	104*	-6
CC1CCCC(C)N1C(=O)CN1C(=O)NC2(CCCCCC2)C1=O (stereo unspecified)	.	10	-17	6	6	5
COc1ncnc2c1ncn2CCCNCC(c1ccccc1)c1ccccc1	.	-4	13	-10	-1	2
CC(C)c1ccc2c(c1)CCC1C(C)(CN)CCCC21C (stereo unspecified)	98*	-2	29	13	109*	-13
CCCCOCCCNc1ncnc2c1[nH]c1ccccc12	11	7	83*	-2	11	-3
CCCOc1ccc(NC(=O)CC2C(=O)N(c3ccc(OCC)cc3)C(=S)N2C2CC2)cc1 (stereo unspecified)	75*	7	22	7	28	-9
Cc1ccc(S(=O)(=O)NC(=O)C2(C)CCN2C(=O)c2ccccc2)cc1 (stereo unspecified)	.	6	12	-10	0	0
Cc1cc(OCC(=O)Nc2c(C(C)C)cccc2C(C)C)no1	.	12	18	-3	-8	-1
CCN(CC)CCOC(=O)C(c1ccccc1)c1ccccc1	2	-5	-18	0	0	-91*
COc1ccc(C(C)(NC(C)=O)c2nc(-c3ccccc3OC)cs2)cc1 (stereo unspecified)	.	5	3	3	12	-7
CCOc1ccc(Br)cc1C1=CC(=O)C[C@H](c2ccc(OC)cc2)C1	20	15	94*	36	24	-20
COc1ccc(C(=O)OCC(=O)c2ccc(CNC(C)=O)s2)cc1	-16	-48	-44	0	-38	0
COc1ccc2c(-c3ccc(OCCN4CCCCC4)cc3)c(-c3ccccc3OC)sc2c1	20	-8	-1	31	92*	-22
Cc1ccc(Cc2c(-c3ccccc3)nc3c(Cl)cc(C(F)(F)F)cn23)cc1	.	8	-2	-4	15	13
CN(C)C(=O)c1cc2c(c(-c3cccc(-c4ccccc4F)c3)n1)[C@@H](CCO)N(S(C)(=O)=O)C2	.	0	.	.	.	.
CCC1=NN(C(=O)c2cccc(Br)c2)C(O)(c2ccc(Br)cc2)C1 (stereo unspecified)	-1	4	47	62*	25	-54*
COC1=C(C)C(=O)C2=C(C1=O)C1C3CC4=C(C(=O)C(OC)=C(C)C4=O)C(CNC(=O)C(C)=O)N3C(C#N)C(C2)N1C (stereo unspecified)	114*	78*	94*	81*	101*	-44
COc1ccc(C2=Nn3c(nnc3-c3ccccc3C(F)(F)F)SC2)cc1OC1CCOC1 (stereo unspecified)	5	28	4	30	34	-8
SMILES	TRPM1 prom inh	HIF-2a block	Shn3 inh set2	CF NFkB inh	Peg3 prom inh	KKLEB cytotox
c1ccc(CNc2c3ccccc3nc3ccccc23)cc1	75*	44*	69	-85	97*	-29
CC(Nc1ccccc1CO)C(=O)Nc1cccc(Cl)c1Cl (stereo unspecified)	15	35	3	20	52*	-9
CCCOc1ccc(-c2nnc(-c3ccncc3)o2)cc1	-42	-167	-93	0	-281	-53*
O=C(/C=C/c1ccccc1)c1ccccc1	-22	-62	-54	-7	-24	-4
COC(=O)/C=C1\OCc2cc(OCc3ccccc3)ccc21	.	-127	.	.	.	.
OCCNc1ncnc2c1c(-c1ccccc1)c(-c1ccccc1)n2Cc1ccco1	10	21	6	17	7	-4
CC1=NNC(=O)/C1=C\c1cn(-c2ccccc2)nc1-c1ccc(Cl)cc1	-19	87*	24	6	79*	-40
CCc1nc2ccc(C(=O)Nc3cc(-c4ccccc4)ccc3OC)cn2c1N(CC)CCN(C)C	.	-24	4	31	84*	-12
N#CCSc1ccccc1NC(=O)COC(=O)C1CCN(C(=O)c2ccc(Cl)cc2)CC1	.	11	-14	-11	-4	-6
CCN(CC)c1ccc(C(=C2C=CC(=[N+](CC)CC)C=C2)c2ccc(N(CC)CC)cc2)cc1	.	97*	89*	92*	106*	-101*
Cn1cc([N+](=O)[O-])c(C(=O)Nc2ccn(Cc3c(F)c(F)cc(F)c3F)n2)n1	13	-74	0	12	56*	4
O=S(=O)(N/N=C\c1c(F)cccc1Cl)c1ccc(Cl)cc1	8	20	-9	-14	4	12
O=[N+]([O-])c1cc(Cl)c(O)c2ncccc12	23	3	10	15	57*	1
CC(C)c1ccc(-n2c(-c3ccccc3)c[n+]3c2CCc2ccccc2-3)cc1	88*	15	81	51*	68*	-54*
COc1ccc(C(=O)CN2CCN(CCN3C(=O)c4cccc5cccc(c45)C3=O)CC2)cc1	-8	13	2	-13	41	-2
COc1ccc(C(=O)c2c(C(F)(F)F)oc3c2C(=O)c2ccccc2C3=O)cc1OC	90*	4	89*	88*	89*	-65*
O=C1CCCC[C@@H](O)[C@H](O)C[C@H](c2ccccc2)O1	.	6	.	.	.	.
Cc1cc(C(=O)N/N=C/c2ccc(C)s2)n[nH]1	-29	-98	-32	-8	-126	-4
